Compound activity (PubChem BioAssay)
The list is not random: actives were taken first. Their share in the collection is about 12%.
L3MBTL1 inh – blocks human L3MBTL1 | Q9Y468 | AlphaScreen L3MBTL1–H3K9me1 peptide binding | Potency, µM (top dose mostly 57.1 µM), actives largely listed as inhibitors | 230,000 compounds, 0.66% hits; note: nearly all actives have a fitted effect of over 60% in size
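AlphaScreen assay: L3MBTL1 (50 nM final) was preincubated 30 min at room temperature with biotinylated H3(1-15)K9me1 peptide (75 nM final), then 30 min with library compounds; streptavidin donor and nickel chelate acceptor beads (10 ug/mL final) added, 30 min dark.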
JMJD2A Tudor – inhibitors of human JMJD2A Tudor domain; AlphaScreen JMJD2A-Tudor / H3K4me3 peptide binding; Potency, µM (series often up to 114 µM), most hits filed as inhibitors; 390,000 compounds, 4.4% hits; note: nearly all actives have a fitted effect of over 50% in size
HP1b chromo inh – HP1-beta chromodomain-methylated histone interaction inhibition; P83916; Potency, µM (doses to about 114 µM), hits mostly inhibitors; 390,000 compounds, 0.56% hits; AlphaScreen HP1-beta / biotin-H3K9me3 peptide binding; note: nearly all actives have a fitted effect of over 70% in size
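Compound inhibition of the preformed complex between 50 nM HP1-beta and 50 nM biotinylated H3K9me3 peptide was read by AlphaScreen. Buffer was PBS pH 7.4 with 0.01% Tween-20. Incubations ran 30 min at room temperature, with 10 ug/mL donor/acceptor beads.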
G9a block – G9a (human) methyltransferase inhibition | AID 504332 | Q96KQ7 | Potency, µM (doses to about 102 µM), actives largely listed as inhibitors | 350,000 compounds, 8.8% hits | G9a H3K9 monomethylation, AlphaScreen, 2 h; note: nearly all actives have a fitted effect of over 75% in size
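Chemiluminescent proximity detection of H3K9 monomethylation, read after 10 min bead incubation in the dark. Reaction: 20 nM G9a, 500 nM biotin-H3K9 peptide, 20 uM SAM cofactor, 2 h, room temperature, following 15 min enzyme-compound preincubation.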
Sfp PPTase inh – inhibitors of Bacillus subtilis Sfp phosphopantetheinyl transferase | Q9F4F7 | Biochemical Sfp PPTase activity, qHTS | Potency, µM, most hits filed as inhibitors | 310,000 compounds, 3.5% hits | AID 1490;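 note: the enzyme is Sfp with the accession as filed and its product quenches rhodamine fluorescence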
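Compounds were incubated with enzyme (final 15 nM) for 15 min at room temperature before substrate addition started the reaction. Fluorescence at 525 nm excitation, 598 nm emission was recorded immediately and after 30 minutes.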
BAZ2B block – inhibitors of human BAZ2B bromodomain; 360,000 compounds, 4.4% hits; Potency, µM (doses to about 114 µM), hits mostly inhibitors; AlphaScreen BAZ2B-H3K14Ac peptide displacement; Q9UIF8; note: nearly all actives have a fitted effect of over 60% in size
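AlphaScreen displacement of biotin-H3(5-23)K14Ac peptide (50 nM final) from BAZ2B (50 nM final) in PBS pH 7.4, 0.01% Tween-20; complex preformed 30 min RT, then compounds (top 110 uM) 30 min RT, beads 20 min dark.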
A number is an active result; ! = a repeat was not active; [ ] = dose if it differs, or a comment. Calls come from the whole dose curve; as a rule, active = well fitted curve in the direction sought with a large enough effect; inconclusive = small, poorly fitted or top-dose-only effect, or another doubt; inactive = no such curve, though single readings can be large; an effect the other way counts as inactive or inconclusive.

Results for CSc1ccc(COC(=O)c2cc([N+](=O)[O-])ccc2N2CCOCC2)cc1 ?
L3MBTL1 inh: inactive; JMJD2A Tudor: inconclusive; HP1b chromo inh: inconclusive; G9a block: 44.7µM; BAZ2B block: inactive

Results for Cc1ccc2[nH]c(=O)c(C(c3nnnn3C(C)(C)C)N3CCN(C(=O)c4ccco4)CC3)cc2c1 (stereo not drawn) ?
L3MBTL1 inh: inactive; JMJD2A Tudor: inactive; HP1b chromo inh: inactive; G9a block: inactive[0.501 µM]; Sfp PPTase inh: 44.7µM; BAZ2B block: inactive

Results for COc1ccc(OC)c(C2CC(=O)N3CN(c4cccc(Cl)c4C)CSC3=C2C#N)c1 (stereo not drawn) ?
JMJD2A Tudor: 17.8µM; HP1b chromo inh: inconclusive; G9a block: 1.41µM; Sfp PPTase inh: 3.55µM; BAZ2B block: 31.6µM

How did O=c1[nH]c(=S)[nH]c2nc(-c3ccccc3)cnc12 do in these assays?
JMJD2A Tudor: inactive; HP1b chromo inh: inactive

How did C=CCN1CN(S(=O)(=O)c2cccc(Cl)c2)c2nc3ccccc3nc21 do in these assays?
JMJD2A Tudor: inactive; HP1b chromo inh: inactive; G9a block: 79µM; Sfp PPTase inh: inactive; BAZ2B block: inactive

How did Cc1ccc(CN2CCCn3nc(C(=O)NC(C)C)cc3C2=O)cc1 do in these assays?
JMJD2A Tudor: inactive; HP1b chromo inh: inactive; G9a block: inactive; BAZ2B block: inactive

Results for CCn1nc(C)cc1C(=O)N(C)C1CCCN(Cc2ccccc2F)C1 (stereo not drawn) ?
JMJD2A Tudor: inactive; HP1b chromo inh: inactive; G9a block: inactive; Sfp PPTase inh: inactive; BAZ2B block: inactive

How did Cc1cc(C2=NNC(=Nc3ccc(S(=O)(=O)N4CCOCC4)cc3)SC2)c(C)n1C do in these assays?
L3MBTL1 inh: inactive; JMJD2A Tudor: inconclusive; HP1b chromo inh: inactive; G9a block: 31.6µM; Sfp PPTase inh: 12.6µM; BAZ2B block: inactive

How did O=C(O)c1ccc(N2CC3CC(C2)c2cccc(=O)n2C3)c(NC(=S)Nc2ccc(Cl)cc2Cl)c1 (stereo not drawn) do in these assays?
JMJD2A Tudor: inactive; HP1b chromo inh: inconclusive; G9a block: 10µM; Sfp PPTase inh: 50.1µM; BAZ2B block: inactive

How did CCCCOc1ccc(C(=O)NNC(=S)NC(=O)CC)cc1 do in these assays?
L3MBTL1 inh: inactive; JMJD2A Tudor: inconclusive; HP1b chromo inh: inactive; G9a block: 20µM; Sfp PPTase inh: inactive; BAZ2B block: inactive

How did CCOc1ccc(NC(=O)CC2C(=O)N(c3ccc(F)cc3)C(=O)N2CCc2sccc2C)cc1 (stereo not drawn) do in these assays?
JMJD2A Tudor: inactive; HP1b chromo inh: inactive; G9a block: inactive; BAZ2B block: inactive

How did C[C@@H](C(=O)Nc1ccc2ccccc2c1)[C@H]1C[C@]1(C)[C@H](NC(=O)Oc1ccc(F)cc1)c1ccccc1 do in these assays?
Sfp PPTase inh: inactive

Results for Cc1ccc(S(=O)(=O)c2ccc(NN)cc2)cc1 ?
L3MBTL1 inh: inactive; JMJD2A Tudor: inactive; HP1b chromo inh: inactive; G9a block: 8.91µM; Sfp PPTase inh: inactive; BAZ2B block: inactive

What do the screens show for `CCOC(=O)N1CCC(N2C(=O)c3ccccc3C2Nc2ccc(S(=O)(=O)N3CCCCC3)cc2)CC1` (stereo not drawn)?
G9a block: 39.8µM; Sfp PPTase inh: inactive; BAZ2B block: inactive

What do the screens show for `Fc1c(-c2ccc3ncnc(NCc4cccs4)c3c2)ccc2c1OCO2`?
JMJD2A Tudor: inactive

How did Cc1nc(NC(=O)c2ccco2)sc1-c1csc(Nc2ccc(Cl)cc2Cl)n1 do in these assays?
L3MBTL1 inh: inactive; JMJD2A Tudor: inconclusive; HP1b chromo inh: inactive; G9a block: inconclusive; Sfp PPTase inh: inactive; BAZ2B block: inactive

How did CC1CCN(CC2CCN(C(=O)NCc3ccc(F)cc3)CC2)CC1 do in these assays?
JMJD2A Tudor: inactive; HP1b chromo inh: inactive; G9a block: inactive; BAZ2B block: inactive

Results for Cc1cc(=O)n(CC(=O)NCc2ccc(OC(C)C)cc2)c2c1c(C)nn2-c1cccc(F)c1 ?
JMJD2A Tudor: inactive; HP1b chromo inh: inactive; G9a block: inactive; BAZ2B block: inactive

What do the screens show for `COc1cc(CNC2CCCCCC2)cc(OC)c1OC`?
JMJD2A Tudor: 10µM; HP1b chromo inh: inactive; G9a block: 18µM; Sfp PPTase inh: inactive; BAZ2B block: inconclusive

What do the screens show for `CCN(CC)S(=O)(=O)c1ccc2c(c1)nc(SCC(=O)N1CCCCCC1)n2-c1ccc(OC)cc1`?
JMJD2A Tudor: inactive; HP1b chromo inh: inactive; G9a block: inactive; Sfp PPTase inh: inactive; BAZ2B block: inactive
